Drawing on publication PMC7862700, “An all-to-all approach to the identification of sequence-specific readers for epigenetic DNA modifications on cytosine”, this text covers binding signal for one sequence.

Test in all cases: DAPPL (digital affinity profiling via proximity ligation, sequencing); 10 mM Tris-HCl pH 7.5, 50 mM NaCl, 1 mM DTT, 4% glycerol, room temperature, 30 min; GST-TFs on glutathione beads, 16-mer random dsDNA library, 0.1% formaldehyde crosslink after washing; high values mean tight binding
One experiment concerns the target T1, FEV (Homo sapiens, UniProt Q99581 1-238).
T1 sequence: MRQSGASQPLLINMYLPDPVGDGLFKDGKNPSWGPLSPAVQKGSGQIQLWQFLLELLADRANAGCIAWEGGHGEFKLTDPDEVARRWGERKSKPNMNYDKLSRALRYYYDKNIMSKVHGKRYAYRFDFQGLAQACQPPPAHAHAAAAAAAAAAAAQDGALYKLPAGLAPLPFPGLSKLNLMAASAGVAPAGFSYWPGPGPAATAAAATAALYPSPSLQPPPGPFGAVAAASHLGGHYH
Conditions: protein: recombinant; tags: N-terminal GST; dsDNA, one strand shown. In a few lines: (§1)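 In yeast, human transcription factors were expressed with a GST fusion, then pulled down on glutathione beads and given DNA barcodes. Pooled with a tag-only sample, they were exposed to 200 nmole of a 16-mer random double-stranded DNA library (Tris/NaCl/DTT/glycerol buffer, room temperature, 30 min), washed, crosslinked with 0.1% formaldehyde, proximity-ligated using BsaI/T4 ligase for 1 h at 37 °C, PCR-amplified and read on an Illumina NextSeq500. Each hexamer's frequency of reads for a factor, divided by the matching frequency for the tag-only sample, gives the binding signal.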

A further experiment concerns the target ETV5 (Homo sapiens, UniProt P41161 1-510). Conditions: protein: recombinant; tags: N-terminal GST; dsDNA, one strand shown. In a few lines:
as §1

A further experiment deals with HSF1 (Homo sapiens, UniProt Q00613 1-529). Conditions: protein: recombinant; tags: N-terminal GST; chain copies: 3; dsDNA, one strand shown. In a few lines:
as §1

For the next experiment, the target named is T2, SPIC (Homo sapiens, UniProt Q8N5J4 1-248).
T2 sequence: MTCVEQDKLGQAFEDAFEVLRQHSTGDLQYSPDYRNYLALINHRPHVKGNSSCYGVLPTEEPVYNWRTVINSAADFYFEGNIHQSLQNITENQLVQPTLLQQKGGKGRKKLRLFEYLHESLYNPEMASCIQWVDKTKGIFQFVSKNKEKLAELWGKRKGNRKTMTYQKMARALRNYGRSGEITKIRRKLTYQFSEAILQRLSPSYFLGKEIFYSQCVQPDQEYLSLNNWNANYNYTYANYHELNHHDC
Conditions: protein: recombinant; tags: N-terminal GST; dsDNA, one strand shown. In a few lines: as §1

A further experiment addresses ELF4 (Homo sapiens, UniProt Q99607 1-663). Conditions: protein: recombinant; tags: N-terminal GST; dsDNA, one strand shown. In a few lines: as §1
The target of another experiment is T3, ELK4 (Homo sapiens, UniProt P28324-2 1-405).
T3 sequence: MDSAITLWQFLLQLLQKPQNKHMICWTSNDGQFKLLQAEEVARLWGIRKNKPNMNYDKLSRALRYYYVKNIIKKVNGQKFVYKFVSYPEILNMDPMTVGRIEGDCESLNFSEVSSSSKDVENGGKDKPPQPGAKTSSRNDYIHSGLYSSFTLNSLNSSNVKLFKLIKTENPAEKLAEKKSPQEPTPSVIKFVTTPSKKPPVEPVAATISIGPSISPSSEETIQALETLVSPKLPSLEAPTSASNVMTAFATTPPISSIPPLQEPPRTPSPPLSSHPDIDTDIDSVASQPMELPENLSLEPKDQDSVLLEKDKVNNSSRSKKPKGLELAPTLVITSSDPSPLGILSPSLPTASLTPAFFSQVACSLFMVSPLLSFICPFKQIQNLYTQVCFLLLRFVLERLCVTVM
Conditions: protein: recombinant; tags: N-terminal GST; dsDNA, one strand shown. In a few lines: as §1

The next experiment deals with T4, ETV2 (Homo sapiens, UniProt O00321 1-342).
T4 sequence: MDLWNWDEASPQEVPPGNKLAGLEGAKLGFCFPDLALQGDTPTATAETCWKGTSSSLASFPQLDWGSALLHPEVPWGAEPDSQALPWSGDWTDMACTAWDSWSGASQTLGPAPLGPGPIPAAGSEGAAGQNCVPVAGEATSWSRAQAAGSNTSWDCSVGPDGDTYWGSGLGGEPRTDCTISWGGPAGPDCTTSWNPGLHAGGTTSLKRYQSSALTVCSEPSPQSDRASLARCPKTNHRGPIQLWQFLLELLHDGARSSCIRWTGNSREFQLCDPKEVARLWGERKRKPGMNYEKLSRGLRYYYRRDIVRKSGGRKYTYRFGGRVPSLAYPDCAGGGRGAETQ
Conditions: protein: recombinant; tags: N-terminal GST; dsDNA, one strand shown. In a few lines:
as §1

The next experiment deals with T5, ELF3 (Homo sapiens, UniProt P78545 1-371).
T5 sequence: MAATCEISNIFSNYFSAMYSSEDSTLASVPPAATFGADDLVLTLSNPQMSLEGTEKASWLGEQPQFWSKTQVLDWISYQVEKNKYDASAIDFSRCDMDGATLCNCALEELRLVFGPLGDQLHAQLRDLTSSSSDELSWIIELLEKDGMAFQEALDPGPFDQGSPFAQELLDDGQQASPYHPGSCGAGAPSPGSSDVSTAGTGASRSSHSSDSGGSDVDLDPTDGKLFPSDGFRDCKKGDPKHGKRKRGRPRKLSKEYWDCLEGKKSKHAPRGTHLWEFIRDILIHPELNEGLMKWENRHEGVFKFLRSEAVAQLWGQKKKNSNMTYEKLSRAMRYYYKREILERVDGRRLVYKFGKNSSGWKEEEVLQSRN
Conditions: protein: recombinant; tags: N-terminal GST; dsDNA, one strand shown. In a few lines: as §1

In another experiment the target is CRX (Homo sapiens, UniProt O43186 1-299). Conditions: protein: recombinant; tags: N-terminal GST; dsDNA, one strand shown. In a few lines: as §1
The target in a further experiment is ETV1 (Homo sapiens, UniProt P50549 1-477). Conditions: protein: recombinant; tags: N-terminal GST; dsDNA, one strand shown. In a few lines: as §1
In another experiment the target is T6, ERF (Homo sapiens, UniProt P50548 1-548).
T6 sequence: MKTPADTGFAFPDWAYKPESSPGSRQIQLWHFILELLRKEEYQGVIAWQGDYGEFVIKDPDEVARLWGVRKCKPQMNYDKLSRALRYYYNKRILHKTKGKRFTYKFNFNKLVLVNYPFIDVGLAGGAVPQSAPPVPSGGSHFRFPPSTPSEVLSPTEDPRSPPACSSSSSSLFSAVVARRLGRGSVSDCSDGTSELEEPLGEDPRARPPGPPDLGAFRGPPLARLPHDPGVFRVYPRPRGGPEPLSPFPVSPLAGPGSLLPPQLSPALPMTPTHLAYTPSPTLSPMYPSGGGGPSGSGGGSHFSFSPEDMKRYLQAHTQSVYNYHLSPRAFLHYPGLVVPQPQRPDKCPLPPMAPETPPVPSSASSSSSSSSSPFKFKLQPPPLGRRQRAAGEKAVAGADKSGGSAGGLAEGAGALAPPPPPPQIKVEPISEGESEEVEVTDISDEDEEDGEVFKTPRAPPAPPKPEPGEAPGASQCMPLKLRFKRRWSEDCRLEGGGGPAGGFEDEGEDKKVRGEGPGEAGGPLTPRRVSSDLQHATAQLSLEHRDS
Conditions: protein: recombinant; tags: N-terminal GST; dsDNA, one strand shown. In a few lines: as §1

The target of the next experiment is T7, ETV3L (Homo sapiens, UniProt Q6ZN32 1-361).
T7 sequence: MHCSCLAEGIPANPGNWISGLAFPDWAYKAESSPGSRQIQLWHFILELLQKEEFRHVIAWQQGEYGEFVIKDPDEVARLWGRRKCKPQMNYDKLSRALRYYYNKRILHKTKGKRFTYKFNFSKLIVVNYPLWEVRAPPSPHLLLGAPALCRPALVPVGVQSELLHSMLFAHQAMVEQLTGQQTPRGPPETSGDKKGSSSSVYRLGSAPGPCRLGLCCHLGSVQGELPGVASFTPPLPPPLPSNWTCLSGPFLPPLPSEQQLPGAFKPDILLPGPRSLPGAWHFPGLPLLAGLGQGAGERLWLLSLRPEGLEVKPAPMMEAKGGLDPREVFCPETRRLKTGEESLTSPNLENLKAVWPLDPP
The settings on record: protein: recombinant; tags: N-terminal GST; dsDNA, one strand shown. In a few lines: as §1

The target in the next experiment is T8, ETS2 (Homo sapiens, UniProt P15036 1-469).
T8 sequence: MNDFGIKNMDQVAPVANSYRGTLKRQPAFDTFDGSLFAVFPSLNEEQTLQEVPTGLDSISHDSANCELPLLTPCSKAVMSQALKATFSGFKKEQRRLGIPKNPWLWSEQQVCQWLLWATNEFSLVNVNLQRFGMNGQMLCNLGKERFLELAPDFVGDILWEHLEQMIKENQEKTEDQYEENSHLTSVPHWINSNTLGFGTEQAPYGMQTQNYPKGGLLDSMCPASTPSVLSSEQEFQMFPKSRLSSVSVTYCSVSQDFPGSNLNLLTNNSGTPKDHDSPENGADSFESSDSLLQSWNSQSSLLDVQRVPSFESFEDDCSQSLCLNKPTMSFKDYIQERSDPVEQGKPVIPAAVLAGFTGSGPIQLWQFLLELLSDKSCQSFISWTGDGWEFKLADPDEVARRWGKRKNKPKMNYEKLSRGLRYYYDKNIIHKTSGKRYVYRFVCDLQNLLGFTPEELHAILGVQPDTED
The settings on record: protein: recombinant; tags: N-terminal GST; dsDNA, one strand shown. In a few lines:
as §1

The target of the next experiment is T9, SPDEF (Homo sapiens, UniProt O95238 1-335).
T9 sequence: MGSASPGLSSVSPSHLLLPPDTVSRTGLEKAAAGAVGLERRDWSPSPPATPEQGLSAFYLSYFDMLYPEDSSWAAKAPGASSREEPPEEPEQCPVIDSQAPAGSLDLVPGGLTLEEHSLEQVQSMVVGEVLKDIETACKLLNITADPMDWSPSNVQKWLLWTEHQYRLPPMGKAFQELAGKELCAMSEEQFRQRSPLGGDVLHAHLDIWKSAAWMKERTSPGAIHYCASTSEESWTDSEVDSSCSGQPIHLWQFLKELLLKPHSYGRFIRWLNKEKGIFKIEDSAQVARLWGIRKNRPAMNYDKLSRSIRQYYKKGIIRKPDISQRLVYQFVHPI
Conditions: protein: recombinant; tags: N-terminal GST; dsDNA, one strand shown. In a few lines: as §1

A further experiment deals with T10, ETV7 (Homo sapiens, UniProt Q9Y603 1-341).
T10 sequence: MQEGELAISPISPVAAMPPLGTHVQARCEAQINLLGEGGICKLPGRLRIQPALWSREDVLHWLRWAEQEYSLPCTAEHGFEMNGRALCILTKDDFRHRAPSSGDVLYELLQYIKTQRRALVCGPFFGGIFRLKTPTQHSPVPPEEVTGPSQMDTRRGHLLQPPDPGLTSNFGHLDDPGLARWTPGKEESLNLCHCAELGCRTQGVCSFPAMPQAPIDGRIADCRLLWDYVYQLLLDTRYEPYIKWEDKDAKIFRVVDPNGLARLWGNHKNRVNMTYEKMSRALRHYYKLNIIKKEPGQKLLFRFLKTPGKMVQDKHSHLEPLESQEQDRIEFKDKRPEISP
The settings on record: protein: recombinant; tags: N-terminal GST; dsDNA, one strand shown. In a few lines:
as §1

In the next experiment the target is T11, ELF5 (Homo sapiens, UniProt Q9UKW6-2 1-255).
T11 sequence: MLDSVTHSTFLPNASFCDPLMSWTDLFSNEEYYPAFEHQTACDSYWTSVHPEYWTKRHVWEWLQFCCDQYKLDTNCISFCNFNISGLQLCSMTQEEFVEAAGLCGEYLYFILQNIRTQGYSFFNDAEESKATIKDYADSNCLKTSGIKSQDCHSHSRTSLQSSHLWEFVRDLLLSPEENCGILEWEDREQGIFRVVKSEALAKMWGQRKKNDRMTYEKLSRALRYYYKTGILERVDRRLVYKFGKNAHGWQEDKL
The settings on record: protein: recombinant; tags: N-terminal GST; dsDNA, one strand shown. In a few lines:
as §1

Another experiment deals with T12, ETV3 (Homo sapiens, UniProt P41162-2 1-143).
T12 sequence: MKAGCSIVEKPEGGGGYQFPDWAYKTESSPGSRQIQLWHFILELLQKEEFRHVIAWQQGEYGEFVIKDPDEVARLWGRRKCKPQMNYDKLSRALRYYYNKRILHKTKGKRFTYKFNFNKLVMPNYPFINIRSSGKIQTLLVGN
Conditions: protein: recombinant; tags: N-terminal GST; dsDNA, one strand shown. In a few lines: as §1

The next experiment concerns the target ETV6 (Homo sapiens, UniProt P41212 1-452). Conditions: protein: recombinant; tags: N-terminal GST; dsDNA, one strand shown. In a few lines: as §1

Chain of CRX (O43186 whole entry): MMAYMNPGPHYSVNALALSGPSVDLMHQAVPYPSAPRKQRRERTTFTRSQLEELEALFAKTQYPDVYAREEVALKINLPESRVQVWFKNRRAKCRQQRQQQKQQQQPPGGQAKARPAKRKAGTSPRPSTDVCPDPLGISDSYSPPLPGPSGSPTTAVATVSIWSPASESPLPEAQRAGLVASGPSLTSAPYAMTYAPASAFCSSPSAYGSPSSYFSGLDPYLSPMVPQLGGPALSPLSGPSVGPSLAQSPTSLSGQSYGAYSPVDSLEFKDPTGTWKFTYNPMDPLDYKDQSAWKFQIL
Chain of ETV5 (P41161 whole entry): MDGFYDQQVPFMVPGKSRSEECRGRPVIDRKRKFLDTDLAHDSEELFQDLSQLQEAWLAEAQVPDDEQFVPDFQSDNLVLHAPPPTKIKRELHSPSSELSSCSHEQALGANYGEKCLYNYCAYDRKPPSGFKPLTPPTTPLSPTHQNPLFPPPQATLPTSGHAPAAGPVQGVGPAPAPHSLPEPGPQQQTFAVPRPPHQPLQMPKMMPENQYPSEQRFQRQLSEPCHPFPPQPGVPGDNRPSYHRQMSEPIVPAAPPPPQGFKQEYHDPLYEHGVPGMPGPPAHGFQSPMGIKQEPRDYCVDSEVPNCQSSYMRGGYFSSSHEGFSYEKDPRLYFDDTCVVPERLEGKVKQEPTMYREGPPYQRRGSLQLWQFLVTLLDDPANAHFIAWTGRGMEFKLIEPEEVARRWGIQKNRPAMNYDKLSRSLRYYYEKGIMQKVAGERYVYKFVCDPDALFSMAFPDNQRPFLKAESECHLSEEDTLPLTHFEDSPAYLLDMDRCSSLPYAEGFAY
Chain of ETV6 (P41212 whole entry): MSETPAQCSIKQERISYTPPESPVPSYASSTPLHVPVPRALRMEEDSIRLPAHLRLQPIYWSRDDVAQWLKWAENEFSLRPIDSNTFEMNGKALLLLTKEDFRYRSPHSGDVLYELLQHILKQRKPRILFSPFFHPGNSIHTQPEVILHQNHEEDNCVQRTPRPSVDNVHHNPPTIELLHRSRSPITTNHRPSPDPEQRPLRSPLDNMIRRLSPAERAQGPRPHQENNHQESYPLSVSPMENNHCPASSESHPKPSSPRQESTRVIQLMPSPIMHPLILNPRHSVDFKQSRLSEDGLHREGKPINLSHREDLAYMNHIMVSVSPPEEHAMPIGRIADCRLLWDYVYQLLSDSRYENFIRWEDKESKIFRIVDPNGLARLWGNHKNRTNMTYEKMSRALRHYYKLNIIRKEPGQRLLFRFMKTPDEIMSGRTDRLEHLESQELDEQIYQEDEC
Chain of ELF4 (Q99607 whole entry): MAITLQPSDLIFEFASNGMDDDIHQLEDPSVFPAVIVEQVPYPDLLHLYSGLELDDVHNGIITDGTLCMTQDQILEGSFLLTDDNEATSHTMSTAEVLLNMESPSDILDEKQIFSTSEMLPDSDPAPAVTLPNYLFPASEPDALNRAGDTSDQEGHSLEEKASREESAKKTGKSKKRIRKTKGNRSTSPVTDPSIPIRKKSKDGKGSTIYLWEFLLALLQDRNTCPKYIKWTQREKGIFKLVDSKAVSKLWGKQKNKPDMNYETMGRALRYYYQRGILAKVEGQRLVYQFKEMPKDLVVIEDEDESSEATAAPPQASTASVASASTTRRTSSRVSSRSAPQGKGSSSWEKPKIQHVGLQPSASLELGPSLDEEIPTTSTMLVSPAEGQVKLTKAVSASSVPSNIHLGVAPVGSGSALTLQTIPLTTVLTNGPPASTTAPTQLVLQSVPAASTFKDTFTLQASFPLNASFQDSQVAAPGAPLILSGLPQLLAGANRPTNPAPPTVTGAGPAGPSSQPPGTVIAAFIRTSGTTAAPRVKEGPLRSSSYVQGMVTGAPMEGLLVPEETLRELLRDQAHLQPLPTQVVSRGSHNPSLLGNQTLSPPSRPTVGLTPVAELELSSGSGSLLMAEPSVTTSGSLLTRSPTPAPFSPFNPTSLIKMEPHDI
Chain of HSF1 (Q00613 whole entry): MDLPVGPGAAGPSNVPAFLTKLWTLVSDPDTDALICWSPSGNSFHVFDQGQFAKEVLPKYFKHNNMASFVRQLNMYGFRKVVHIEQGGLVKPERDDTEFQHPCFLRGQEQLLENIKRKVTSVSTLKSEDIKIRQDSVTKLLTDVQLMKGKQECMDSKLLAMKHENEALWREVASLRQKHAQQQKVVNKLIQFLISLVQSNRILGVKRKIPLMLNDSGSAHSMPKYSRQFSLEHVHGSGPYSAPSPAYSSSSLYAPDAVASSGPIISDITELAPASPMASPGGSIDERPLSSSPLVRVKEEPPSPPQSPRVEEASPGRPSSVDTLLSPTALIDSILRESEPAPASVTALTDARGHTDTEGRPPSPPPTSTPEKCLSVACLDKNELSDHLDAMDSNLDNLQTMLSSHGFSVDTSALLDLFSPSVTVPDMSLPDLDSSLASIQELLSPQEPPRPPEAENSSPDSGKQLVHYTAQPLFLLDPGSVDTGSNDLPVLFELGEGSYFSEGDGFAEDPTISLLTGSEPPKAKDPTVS
Chain of ETV1 (P50549 whole entry): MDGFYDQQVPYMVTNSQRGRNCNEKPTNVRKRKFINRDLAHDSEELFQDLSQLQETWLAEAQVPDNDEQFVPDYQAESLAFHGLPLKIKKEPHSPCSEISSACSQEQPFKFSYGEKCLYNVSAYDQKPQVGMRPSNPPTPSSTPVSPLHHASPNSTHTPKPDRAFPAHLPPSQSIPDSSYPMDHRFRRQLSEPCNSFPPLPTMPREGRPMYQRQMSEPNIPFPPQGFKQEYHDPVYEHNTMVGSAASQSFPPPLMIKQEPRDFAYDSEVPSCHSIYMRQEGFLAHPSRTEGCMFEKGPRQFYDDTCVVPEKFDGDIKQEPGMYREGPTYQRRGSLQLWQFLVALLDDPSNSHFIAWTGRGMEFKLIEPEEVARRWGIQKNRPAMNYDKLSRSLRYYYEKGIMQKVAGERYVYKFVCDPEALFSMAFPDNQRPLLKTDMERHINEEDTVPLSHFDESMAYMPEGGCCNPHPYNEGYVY

With ACCTGC, the binding signal with FEV was 1.5 fold enrichment (6-mer frequency, TF over GST control); in the experiment with ETV5, 1.53 fold enrichment (6-mer frequency, TF over GST control); with HSF1 it was 1.27 fold enrichment (6-mer frequency, TF over GST control); with SPIC it was 1.22 fold enrichment (6-mer frequency, TF over GST control); with ELF4, 1.47 fold enrichment (6-mer frequency, TF over GST control); with ELK4 it was 1.59 fold enrichment (6-mer frequency, TF over GST control). For the same sequence, the binding signal with ETV2 was 1.39 fold enrichment (6-mer frequency, TF over GST control); with ELF3, 1.65 fold enrichment (6-mer frequency, TF over GST control); in the experiment with CRX, 1.22 fold enrichment (6-mer frequency, TF over GST control); with ETV1, 1.57 fold enrichment (6-mer frequency, TF over GST control); with ERF it was 1.35 fold enrichment (6-mer frequency, TF over GST control); with ETV3L it was 1.42 fold enrichment (6-mer frequency, TF over GST control). Also, the binding signal with ETS2 is 1.5 fold enrichment (6-mer frequency, TF over GST control); with SPDEF, 1.4 fold enrichment (6-mer frequency, TF over GST control); in the experiment with ETV7, 1.48 fold enrichment (6-mer frequency, TF over GST control); with ELF5 it was 1.39 fold enrichment (6-mer frequency, TF over GST control); with ETV3 it was 1.44 fold enrichment (6-mer frequency, TF over GST control); with ETV6, 1.66 fold enrichment (6-mer frequency, TF over GST control).
